Some test systems named below: RPMI-8226 leukemia; OVCAR-8 ovarian; OVCAR-5 ovarian; OVCAR-4 ovarian; SK-OV-3 ovarian; IGROV1 ovarian; OVCAR-3 ovarian; HS 578T breast; NCI/ADR-RES ovarian; T-47D breast; BT-549 breast; MDA-MB-435 melanoma; SW-620 colon; MCF7 breast; HCT-116 colon; HCC-2998 colon; KM12 colon.
Common to all, as to experiment: NCI-60 one-dose screen, 48 h (100 = growth as untreated, 0 = no growth, -100 = all killed)
Common to all, as to conditions: 10 µM

From PubChem BioAssay (NCI) come the findings set out here.

SMILES strings stand for the structures. About 83,000 compounds went through this panel and 20% of them were active in at least one assay; those are over-represented in the sample as a whole.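 Plates (96-well) were seeded with cells, treated with compound at one concentration, and incubated for 48 hours before percent growth was determined.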 Unmarked numbers belong to inactive results. Calls of active or inactive are those of the source. How the source made its calls: active means growth percent below 10; inactive means the rest.

Consider `O=S(=O)(NCCNc1nccc(-c2c(-c3ccc(F)cc3)nc3sccn23)n1)c1ccc2ccccc2c1`, for which the growth was 60.2% in the assay with RPMI-8226 leukemia; 69.6% in the assay with OVCAR-8 ovarian; 130% with OVCAR-5 ovarian; 96.2% with OVCAR-4 ovarian; 85.2% with SK-OV-3 ovarian; 49.4% in the assay on IGROV1 ovarian. Besides, the growth in the assay with OVCAR-3 ovarian is 87.9%; in the assay on HS 578T breast it was 111%; in the assay on NCI/ADR-RES ovarian it was 84.4%; in the assay with T-47D breast, 61.9%; in the assay on BT-549 breast, 92.5%; in the assay with MDA-MB-435 melanoma, 56.4%. Moreover, the growth with SW-620 colon is 97.5%; in the assay on MCF7 breast it was 38.2%; with HCT-116 colon, 61.8%; in the assay with HCC-2998 colon, 82.6%; in the assay with KM12 colon, 75.6%.
On to `O=C(Nc1cccc(-n2cc(-c3ccncc3)c(-c3cc(O)cc(Cl)c3)n2)c1)c1cc(C(F)(F)F)cc(C(F)(F)F)c1`, for which the growth with RPMI-8226 leukemia is 32.1%; with OVCAR-8 ovarian, 39.6%; in the assay with OVCAR-5 ovarian it was 70.7%; with OVCAR-4 ovarian, 59.6%; with SK-OV-3 ovarian, 68.8%; with IGROV1 ovarian, 73%. Also, the growth was 15.2% in the assay with OVCAR-3 ovarian; 65.9% in the assay on HS 578T breast; 46.9% in the assay on NCI/ADR-RES ovarian; 26.3% in the assay on T-47D breast; 73.4% in the assay on BT-549 breast; 45.6% in the assay on MDA-MB-435 melanoma. Besides, the growth with SW-620 colon is 61%; with MCF7 breast it was 23%; with HCT-116 colon, 24.5%; with HCC-2998 colon, 28.9%; with KM12 colon, 21.2%.
In the case of `COc1ccc(-c2nc(-c3nc4ccc(Cl)cc4[nH]3)c3ccccn23)cc1`, the growth in the assay on RPMI-8226 leukemia is 49.3%; with OVCAR-8 ovarian, -27.1% (active); with OVCAR-5 ovarian, 82.5%; with OVCAR-4 ovarian, -77% (active); in the assay with SK-OV-3 ovarian, -47.8% (active); with IGROV1 ovarian it was 84.8%. Moreover, the growth in the assay with OVCAR-3 ovarian was 8.15% (active); in the assay with HS 578T breast, -19.3% (active); in the assay on NCI/ADR-RES ovarian, 33.6%; in the assay with T-47D breast, 64.7%; with MDA-MB-435 melanoma it was 58.3%; in the assay with SW-620 colon it was 75.2%. In addition, the figures for the growth in the assay with MCF7 breast, with HCT-116 colon and in the assay with HCC-2998 colon were 41.5%, 4.9% (active) and 69.3%, respectively.
Turning to `CCOC(=O)N1C/C(=C/c2ccc(OC)cc2)C(=O)/C(=C/c2ccc(OC)cc2)C1`, the growth with RPMI-8226 leukemia was -14.8% (active); in the assay with OVCAR-8 ovarian, 19.6%; in the assay with OVCAR-5 ovarian, 95%; in the assay with OVCAR-4 ovarian it was 58%; in the assay on SK-OV-3 ovarian it was 26.9%; in the assay on IGROV1 ovarian, 17.2%. Also, the growth with OVCAR-3 ovarian was 0.817% (active); in the assay with HS 578T breast, -15.8% (active); in the assay on NCI/ADR-RES ovarian it was 21.7%; in the assay on T-47D breast, 43.7%; in the assay with MDA-MB-435 melanoma, -33.4% (active); in the assay with SW-620 colon, -38.7% (active). Moreover, the growth is -5.59% (active) in the assay on MCF7 breast, -82.8% (active) in the assay on HCT-116 colon and -92.5% (active) in the assay on HCC-2998 colon.
With `N=C(N)c1ccc(-c2ccc(-c3cccs3)s2)cc1`, the growth was -30.9% (active) in the assay on RPMI-8226 leukemia; -14% (active) in the assay with OVCAR-8 ovarian; 67% in the assay on OVCAR-5 ovarian; -19.8% (active) in the assay with OVCAR-4 ovarian; 65.9% with SK-OV-3 ovarian; 94.9% with IGROV1 ovarian. For the same compound, the growth is 36.7% with OVCAR-3 ovarian; 104% in the assay on HS 578T breast; 56.1% with NCI/ADR-RES ovarian; 55.1% with T-47D breast; -85.9% (active) with MDA-MB-435 melanoma; -66.2% (active) with SW-620 colon. The growth is -79.4% (active) with MCF7 breast, -67.1% (active) in the assay on HCT-116 colon and -69.5% (active) in the assay with HCC-2998 colon.
With `CC(=O)c1nc2ccccc2n1CCN1CCN(C)CC1`, the growth with RPMI-8226 leukemia was 3.09% (active); in the assay with OVCAR-8 ovarian, 34.8%; in the assay on OVCAR-5 ovarian it was 53.7%; with OVCAR-4 ovarian, 64.6%; with SK-OV-3 ovarian it was 27.4%; in the assay on IGROV1 ovarian it was 39.3%. For the same compound, the growth is 4.3% (active) in the assay on OVCAR-3 ovarian; 48.3% with HS 578T breast; 97% in the assay with NCI/ADR-RES ovarian; 33.4% with T-47D breast; 48.1% in the assay on BT-549 breast; -80.2% (active) with MDA-MB-435 melanoma. Moreover, the growth with MCF7 breast was 17.8%; in the assay on HCT-116 colon, 11%; in the assay on HCC-2998 colon it was 37.9%; in the assay on KM12 colon, 14.1%.
For `COc1cc2nc(Nc3cccc(C(=O)O)c3)nc(N)c2cc1OC`, the growth in the assay with RPMI-8226 leukemia is 307%; with OVCAR-8 ovarian it was 105%; in the assay on OVCAR-5 ovarian it was 114%; in the assay on OVCAR-4 ovarian, 103%; in the assay with SK-OV-3 ovarian, 107%; with IGROV1 ovarian, 16.4%. Besides, the growth with OVCAR-3 ovarian is 101%; in the assay on HS 578T breast, 93.4%; in the assay on NCI/ADR-RES ovarian, 133%; with T-47D breast, 105%; in the assay with MDA-MB-435 melanoma it was 107%; in the assay with SW-620 colon it was 96.3%. The growth was 97.8% in the assay on MCF7 breast, -100% (active) in the assay with HCT-116 colon, 135% with HCC-2998 colon and 108% with KM12 colon.
`N=C(N)c1ccc(-c2ccc(-c3ccco3)o2)cc1`: the growth was 25.3% in the assay with RPMI-8226 leukemia; 76.2% in the assay with OVCAR-8 ovarian; 79% in the assay on OVCAR-5 ovarian; 62.9% with OVCAR-4 ovarian; 94.9% in the assay on SK-OV-3 ovarian; 69.7% in the assay on IGROV1 ovarian. Further, the growth in the assay with OVCAR-3 ovarian was 88.2%; in the assay on HS 578T breast, 83.4%; with NCI/ADR-RES ovarian, 93.1%; with T-47D breast, 58.7%; in the assay on MDA-MB-435 melanoma, 55.4%; in the assay with SW-620 colon, 60.3%. For the same compound, the results for the growth with MCF7 breast, in the assay on HCT-116 colon and in the assay with HCC-2998 colon were 42.8%, 42.5% and -28.3% (active), respectively.
